VP16 counter: inhibits Gal4-VP16 luciferase reporter, ROR gamma counter-screen; Drosophila S2 Gal4-VP16 UAS-luciferase, luminescence, 20 h; Potency, µM (doses to about 53.6 µM), inactives show top-dose activity, negative = inhibition, most hits filed as inhibitors; 3.5% of 310,000 active;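 further: Gal4-VP16 expression switched on by copper sulfate through the metallothionein promoter; nearly all actives have a fitted effect of over 50% in size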
Luc counter: counter-screen: inhibitors of Kinase-Glo firefly luciferase | 0.28% of 200,000 active | Potency, µM (doses to about 38.3 µM), for the others: top-dose activity change, negative = inhibition, hits mostly inhibitors | Kinase-Glo luciferase, ATP luminescence, 8 min | Q27757; further: nearly all actives have a fitted effect of over 60% in size
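Luminescence was the read-out, taken after 8-minute incubation at ambient temperature. Luciferase turned over luciferin with 10 uM ATP in imidazole pH 7.2 buffer containing KCl, MgCl2, Tween 20 and BSA.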
RORg inh: inhibitors of mouse ROR gamma transcriptional activity; P51450; Drosophila S2 Gal4-RORgamma UAS-luciferase reporter, 20 h; Potency, µM (top dose mostly 53.6 µM), inactives show at the highest dose activity change, negative = inhibition, actives largely listed as inhibitors; 5.4% of 310,000 active; further: nearly all actives have a fitted effect of over 60% in size
Target sequence (P51450 whole entry, looked up, the tested form may be a part): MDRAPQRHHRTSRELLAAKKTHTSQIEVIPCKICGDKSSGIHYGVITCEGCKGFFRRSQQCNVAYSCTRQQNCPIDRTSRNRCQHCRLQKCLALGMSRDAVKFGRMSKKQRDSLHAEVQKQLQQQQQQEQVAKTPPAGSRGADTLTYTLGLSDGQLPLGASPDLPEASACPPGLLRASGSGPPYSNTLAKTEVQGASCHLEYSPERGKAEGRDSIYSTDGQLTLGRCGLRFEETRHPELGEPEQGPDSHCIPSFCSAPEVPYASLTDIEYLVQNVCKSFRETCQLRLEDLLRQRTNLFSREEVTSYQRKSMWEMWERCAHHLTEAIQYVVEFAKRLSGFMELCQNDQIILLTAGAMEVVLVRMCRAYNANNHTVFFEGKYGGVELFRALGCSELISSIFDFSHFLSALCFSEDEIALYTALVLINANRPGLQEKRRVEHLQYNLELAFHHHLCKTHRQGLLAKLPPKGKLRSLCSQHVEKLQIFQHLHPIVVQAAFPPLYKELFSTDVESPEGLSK
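Stably transfected Drosophila Schneider cells are the test system, with ROR gamma fused to Gal4 and luciferase under UAS control; luminescence is read after 20 hr of 700 uM copper sulfate induction at ambient temperature.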
* marks the source's active call; other numbers are inactive results; ? = inconclusive; . = not tested or not shown; [ ] = remark or other dose. Only some compounds are listed: those with a hit (about 6.4% of all), similar ones and a draw of the others. The call rests on the fitted dose curve; in most records, active means well fitted curve in the direction sought with a large enough effect; inconclusive means small, poorly fitted or top-dose-only effect, or another doubt; inactive means no such curve, though single readings can be large; an effect the other way counts as inactive or inconclusive. On the % scale 0 is the no-effect control and ±100 the full control effect; potency means the concentration at half of the fitted maximal effect.

SMILES	VP16 counter	Luc counter	RORg inh
COc1c2c(cc3c1C(CC(O)Cc1ccccc1)N(C)CC3)OCO2 (centres undefined)	3%	.	36%
Cc1ccc(OCc2ccc(C(=O)Nc3nc4ccccc4n3Cc3ccccc3)o2)c([N+](=O)[O-])c1	0.32µM*	-3%	?
COc1cccc(CNC2CCCC2)c1	0%	-4%	5%
Cc1cc(C)c(NC(=O)c2ccc(S(=O)(=O)N3CCOCC3)cc2)c(C)c1	5%	-1%	4%
O=C(Nc1cccc(C(=O)Nc2ccc(F)cc2F)c1)c1ccccc1	-9%	.	0%
NNC(=S)Nc1c(Br)cc(F)cc1Br	?	.	6.3µM*
O=C(CN1c2ccccc2Sc2ccccc21)NNC(=S)Nc1ccc(Cl)cc1	?	.	10µM*
Oc1ccc(/C=N\Nc2nncc(-c3ccccc3)n2)cc1	?	.	-27%
CC12C=C(/C=C/CCc3ccco3)C(C)(C1)C(CCc1ccco1)CC2=O (centres undefined)	-4%[10 µM]	.	8%[10 µM]
COc1ccc(C2=Nn3c(nnc3-c3cccc(OC)c3OC)SC2)cc1OC	4%	.	-6%
COc1cc(C(=O)NC(=S)N(C)Cc2ccccc2)cc(OC)c1OC	3.5µM*	-1%	0.56µM*
CC(C)(C)c1cc(C(=O)Nc2ccc(F)cc2)n(Cc2ccc(F)cc2)n1	?	.	11µM*
CC(=O)NC(=S)Nc1ccc(NC(=O)COc2ccc(Cl)cc2Cl)cc1	-5%	-3%	6%
S=C(NCc1ccc(Cl)c(Cl)c1)Nc1ccc2c(c1)OCO2	?	4%	11µM*
COc1cccc2sc(NNC(=O)COc3ccccc3)nc12	-19%	-1%	4.5µM*
CCc1cc(=O)oc2cc(C)cc(OCC(=O)NCc3ccncc3)c12	2%	.	4%
Cc1ccc(/C=N/NC(=O)c2n[nH]c3c2CCCC3)cc1	8%	.	-25%
CC(C)C(=O)NC(Nc1cc(C(F)(F)F)ccc1Cl)C(Cl)(Cl)Cl (centres undefined)	-12%	-3%	30%
CCC/C=C(\CCC)C(NS(=O)(=O)c1ccc(C(F)(F)F)cc1)c1ccc(C(=O)OC)cc1 (centres undefined)	?	-4%	39%
CC(C)=CCc1c(O)cc2occ(-c3ccc4c(c3)OCO4)c(=O)c2c1O	14µM*	-6%	?
Cc1cc(C)cc(NC(=O)N2CCN(C/C=C/c3ccccc3)CC2)c1	20%	0%	1%
O=C(Nc1cccc(F)c1)N1CC2(CCN(C(=O)c3ccco3)CC2)C1	-14%	-5%	22%
CC(CNC(=O)CCC(=O)N1CCOc2ccc(Cl)cc21)c1ccccc1 (centres undefined)	0%	.	22%
COc1ccc(CNC(=O)CN(c2ccc(C(C)C)cc2)S(=O)(=O)c2c(C)noc2C)cc1	-7%	.	-30%
O=C(N/N=C1/SCC(=O)N1Cc1ccco1)c1ccccc1F	4%	2%	6%
SMILES	VP16 counter	Luc counter	RORg inh
COc1ccc(N2CCOCC2)c(NC(=O)c2cccs2)c1	1%	.	21%
Nc1ncnc(Sc2ccccc2)c1[N+](=O)[O-]	?	5%	10µM*
O=C(N/N=C/c1cc(Br)cc([N+](=O)[O-])c1O)c1ccc(NC(=O)c2ccc(F)cc2)cc1	11µM*	.	8.9µM*
Cc1ccc(Cn2c(O)c(N=NC(=S)Nc3ccccc3F)c3cc(S(=O)(=O)N4CCOCC4)ccc32)cc1	?	0%	2µM*
CCNC(=S)NNC(=O)c1ccoc1C	-9%	0%	-34%
Cc1ccc(C(=O)NCc2ccco2)cc1Br	7%	-4%	24%
CCOc1ccccc1N1CCN(C(=O)c2csc(C)c2CC)CC1	-20%	-1%	11%
CCOC(=O)C1=NN(C(=O)c2ccc(C)cc2)C(O)(c2ccc(Cl)cc2)C1 (centres undefined)	?	-3%	?
CCOC(=O)c1csc(NC(=O)CC2CCCC2)n1	-20%	6%	11µM*
Cc1cccc(Nc2nc(CC(=O)O)cs2)c1	?	2%	?
Cn1cccc1-c1cc(C(=O)N/N=C/c2cc(Br)ccc2O)[nH]n1	10µM*	.	7.1µM*
Cc1ccc(NCc2n[nH]c(=S)n2-c2cccc(Cl)c2)cc1	-28%	13%	7.9µM*
CNC(=O)NC(=O)C(C)OC(=O)CCCc1nc2ccccc2s1 (centres undefined)	-23%	4%	-34%
O=C(COc1cccc(Cl)c1Cl)Nc1ccc2c(c1)CCC2	-9%	-1%	12%
CCNC(=S)NNC(=O)C1CCCCC1	?	-4%	13µM*
Cc1ccc(N2CCN(Cc3ccccc3)CC2=O)c(C)c1	1%	.	22%
Cc1ccc[n+](CC(=O)Nc2cc(C(F)(F)F)ccc2Cl)c1	-3%	4%	-19%
Cn1cc(CN2CCN(CC(C)(C)C)C(CCO)C2)c2ccccc21 (centres undefined)	8%	.	-24%
COc1ccc(CNC(=O)CN(Cc2ccccc2)C(=O)CCC(=O)Nc2ccccn2)cc1	-3%	.	22%
Cc1cc(OCC(=O)NNC(=O)CCc2ccccc2)ccc1Br	16%	.	-15%
O=C(COC(=O)c1ccc(NC(=O)C2CC=CCC2C(=O)O)cc1)c1ccccc1 (centres undefined)	9%	.	-2%
CCOC(=O)N1CCN(S(=O)(=O)c2ccc(C(=O)NNc3nc4c(C)cc(C)cc4s3)cc2)CC1	20µM*	0%	14µM*
C=CCSc1nc2ccccc2n1C(=O)/C=C/c1ccc(OC)c(OC)c1	11µM*	2%	5µM*
Cc1cc(Cc2cc(Cc3cc(C)cc(C(C)(C)C)c3O)c(C)cc2C)c(O)c(C(C)(C)C)c1	.	1%[7.66 µM]	.
CCn1cc(C(=O)NCCC(=O)NC(C)C)c(=O)c2cc3c(cc21)OCO3	-5%	.	3%
SMILES	VP16 counter	Luc counter	RORg inh
CC(C)C(=O)Nc1cc(C(F)(F)F)ccc1-n1ccnc1	1%	.	-8%
CN(C)C(=O)OCC1COc2ccccc2O1 (centres undefined)	16%	.	1%
COc1cccc(CNC(=O)c2cc(S(=O)(=O)N3CCCC3)cn2C)c1	-1%	.	?
Cc1ccc2cc(CCNC(=O)CCCc3ccccc3)c(=O)[nH]c2c1C	3%	.	-2%
O=C(N/N=C/c1ccco1)c1cc(-c2ccccc2)nc2ccccc12	10µM*	.	7.1µM*
COc1ccc(C2CCCN2C(=S)Nc2ccc(C)c(C)c2)cc1OC (centres undefined)	?	-2%	13µM*
O=C1NC(=O)c2cc(Nc3ccccc3)c(Nc3ccccc3)cc21	-3%	-2%	35%
C=C1CCN([C@@H](C)C(=O)NCc2ccc(OC)cc2)S(=O)(=O)c2ccccc21	0%	.	42%
C(=N\Nc1nc2ccccc2[nH]1)/c1cccc2cccnc12	2.2µM*	.	0.35µM*
CNC(=O)NC(=O)C(C)OC(=O)c1c2c(nc3ccccc13)/C(=C/c1cccs1)CC2 (centres undefined)	0.13µM*	3%	0.63µM*
Cc1cc2c(cc1S(=O)(=O)CCC(=O)NCCc1ccccc1)OCC(=O)N2	10%	.	-7%
C=CCn1c(-c2csc3ccccc23)n[nH]c1=S	6.3µM*	-2%	3.5µM*
Cn1c(=O)c2c(-c3ccc(OC(F)F)cc3)cc(-c3ccccc3)nc2n(C)c1=O	2%	.	-12%
COc1ccc(NC(=O)CSc2nnc(-c3cccc(O)c3)o2)cc1	-12%	.	-35%
CCC1CCCCN1S(=O)(=O)c1ccc(C(=O)Nc2nnc(-c3ccccc3Cl)o2)cc1 (centres undefined)	0.0079µM*	3%	0.28µM*
C=CCOc1ccccc1CNc1ccc2c(c1)OCCO2	?	-15%	4.5µM*

High-throughput results deposited in PubChem BioAssay by National Center for Advancing Translational Sciences (NCATS).
